Test results reported in the supplement of paper PMC10849652.
About 8,800 targets were measured; listed, in parts, are those with a hit and a random draw of the rest. About 0.5% of all pairs of compound and target were hits. Unmarked numbers belong to inactive results.

How the values were obtained:
Test in all cases: log2 fold change, soluble protein after heating vs DMSO (PISA); higher = thermal stabilisation; K562 lysate, 10 uM; active = over 0.2 and 3.5 SD of the protein, either way, in both replicates (recomputed)
lapatinib = compound: CS(=O)(=O)CCNCc1ccc(-c2ccc3ncnc(Nc4ccc(OCc5cccc(F)c5)c(Cl)c4)c3c2)o1 [lapatinib]
How it was run: (§1)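 Following dounce homogenisation of K562 pellets in PBS pH 7.4 with 1 mM MgCl2, crude extract at 1 mg/mL protein was incubated for 30 min with 10 μM compound. Aliquots were then heated for 3 min over 48°C-58°C and pooled, NP-40 was added to 0.5% at 4°C, and soluble protein was recovered as the supernatant at 21,000xg for 90 min. Channel-sum-equalised TMTpro 16plex LC-MS/MS quantified this protein. Each value, from duplicates, is a log-two fold change in thermal stability relative to solvent controls.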

pictilisib = compound: CS(=O)(=O)N1CCN(Cc2cc3nc(-c4cccc5[nH]ncc45)nc(N4CCOCC4)c3s2)CC1 [pictilisib]
How it was run: as §1

crizotinib = compound: C[C@@H](Oc1cc(-c2cnn(C3CCNCC3)c2)cnc1N)c1c(Cl)ccc(F)c1Cl [crizotinib]
How it was run: as §1

[1] = compound: C[C@H](C1=CC=C(C=C1)C(=O)NC2=C3C=CNC3=NC=C2)N
How it was run: as §1

duvelisib = compound: C[C@H](Nc1ncnc2nc[nH]c12)c1cc2cccc(Cl)c2c(=O)n1-c1ccccc1 [duvelisib]
How it was run: as §1

gandotinib = compound: Cc1cc(Nc2cc(CN3CCOCC3)c3nc(C)c(Cc4ccc(Cl)cc4F)n3n2)n[nH]1 [gandotinib]
How it was run: as §1

tozasertib = compound: Cc1cc(Nc2cc(N3CCN(C)CC3)nc(Sc3ccc(NC(=O)C4CC4)cc3)n2)n[nH]1 [tozasertib]
How it was run: as §1

doramapimod = compound: Cc1ccc(-n2nc(C(C)(C)C)cc2NC(=O)Nc2ccc(OCCN3CCOCC3)c3ccccc23)cc1 [doramapimod]
How it was run: as §1

bafetinib = compound: Cc1ccc(NC(=O)c2ccc(CN3CC[C@H](N(C)C)C3)c(C(F)(F)F)c2)cc1Nc1nccc(-c2cncnc2)n1 [bafetinib]
How it was run: as §1

[2] = compound: Cc1cccc(CC(=O)N2CCc3c2ccc(-c2cn(C)c4ncnc(N)c24)c3F)n1
How it was run: as §1

nilotinib = compound: Cc1cn(-c2cc(NC(=O)c3ccc(C)c(Nc4nccc(-c5cccnc5)n4)c3)cc(C(F)(F)F)c2)cn1 [nilotinib]
How it was run: as §1

[3] = compound: Cc1nc(Nc2n[nH]c3c2CN(C(=O)N[C@H](CN(C)C)c2ccccc2)C3(C)C)c2sccc2n1
How it was run: as §1

dasatinib = compound: Cc1nc(Nc2ncc(C(=O)Nc3c(C)cccc3Cl)s2)cc(N2CCN(CCO)CC2)n1 [dasatinib]
How it was run: as §1

[4] = compound: Cc1ncc(-c2ccnc(Nc3ccc(S(C)(=O)=O)cc3)n2)n1C(C)C
How it was run: as §1

[5] = compound: Cn1cc(-c2ccc3c(c2)CCN3C(=O)Cc2cccc(C(F)(F)F)c2)c2c(N)ncnc21
How it was run: as §1

quisinostat = compound: Cn1cc(CNCC2CCN(c3ncc(C(=O)NO)cn3)CC2)c2ccccc21 [quisinostat]
How it was run: as §1

tipifarnib = compound: Cn1cncc1[C@@](N)(c1ccc(Cl)cc1)c1ccc2c(c1)c(-c1cccc(Cl)c1)cc(=O)n2C [tipifarnib]
How it was run: as §1

[6] = compound: NC(=O)Nc1cc(-c2cccc(F)c2)sc1C(=O)N[C@H]1CCCNC1
How it was run: as §1

[7] = compound: NC(=O)c1cnc(N[C@@H]2CCCC[C@@H]2N)nc1Nc1cccc(-n2nccn2)c1
How it was run: as §1

[8] = compound: NC1(c2ccc(-c3nc4ccn5c(=O)[nH]nc5c4cc3-c3ccccc3)cc2)CCC1
How it was run: as §1

Chain of UniProt P33121 (P33121 whole entry, looked up): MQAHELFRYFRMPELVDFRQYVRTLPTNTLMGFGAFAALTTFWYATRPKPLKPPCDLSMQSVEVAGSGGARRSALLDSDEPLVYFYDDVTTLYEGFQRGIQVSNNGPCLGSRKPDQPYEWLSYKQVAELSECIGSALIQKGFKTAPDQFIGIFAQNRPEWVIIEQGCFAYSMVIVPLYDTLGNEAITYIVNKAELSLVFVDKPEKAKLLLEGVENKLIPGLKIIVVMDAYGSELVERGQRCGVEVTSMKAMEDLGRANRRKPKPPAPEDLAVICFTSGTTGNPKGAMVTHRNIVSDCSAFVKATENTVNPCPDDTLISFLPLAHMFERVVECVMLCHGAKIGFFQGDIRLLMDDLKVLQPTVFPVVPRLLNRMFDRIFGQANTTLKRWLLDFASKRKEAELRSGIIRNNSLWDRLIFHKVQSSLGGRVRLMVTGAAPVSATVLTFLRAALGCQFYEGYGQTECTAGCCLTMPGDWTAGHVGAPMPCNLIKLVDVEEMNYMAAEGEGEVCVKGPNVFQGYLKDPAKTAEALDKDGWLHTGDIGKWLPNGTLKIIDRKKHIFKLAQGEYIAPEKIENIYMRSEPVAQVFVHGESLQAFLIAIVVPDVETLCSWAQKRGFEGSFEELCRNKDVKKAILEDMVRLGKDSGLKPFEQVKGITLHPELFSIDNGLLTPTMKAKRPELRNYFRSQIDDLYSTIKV
Chain of UniProt P10398 (P10398 whole entry, looked up): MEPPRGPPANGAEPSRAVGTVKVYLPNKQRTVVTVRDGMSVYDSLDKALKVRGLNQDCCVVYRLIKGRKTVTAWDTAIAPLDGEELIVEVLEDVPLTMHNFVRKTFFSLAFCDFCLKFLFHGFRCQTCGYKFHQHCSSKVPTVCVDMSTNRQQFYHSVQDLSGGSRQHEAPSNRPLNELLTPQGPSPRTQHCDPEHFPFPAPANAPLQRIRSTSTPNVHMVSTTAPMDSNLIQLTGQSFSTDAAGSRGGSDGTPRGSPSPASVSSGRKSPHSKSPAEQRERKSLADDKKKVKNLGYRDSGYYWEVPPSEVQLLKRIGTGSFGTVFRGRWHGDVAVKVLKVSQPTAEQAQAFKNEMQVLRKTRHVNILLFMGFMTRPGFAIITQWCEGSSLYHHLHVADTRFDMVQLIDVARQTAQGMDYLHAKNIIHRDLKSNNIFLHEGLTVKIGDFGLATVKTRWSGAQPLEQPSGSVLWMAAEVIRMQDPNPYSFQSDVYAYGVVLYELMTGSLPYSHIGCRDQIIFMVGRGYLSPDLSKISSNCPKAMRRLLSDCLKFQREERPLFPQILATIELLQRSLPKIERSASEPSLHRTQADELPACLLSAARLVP
Chain of UniProt Q9UG63 (Q9UG63 whole entry, looked up): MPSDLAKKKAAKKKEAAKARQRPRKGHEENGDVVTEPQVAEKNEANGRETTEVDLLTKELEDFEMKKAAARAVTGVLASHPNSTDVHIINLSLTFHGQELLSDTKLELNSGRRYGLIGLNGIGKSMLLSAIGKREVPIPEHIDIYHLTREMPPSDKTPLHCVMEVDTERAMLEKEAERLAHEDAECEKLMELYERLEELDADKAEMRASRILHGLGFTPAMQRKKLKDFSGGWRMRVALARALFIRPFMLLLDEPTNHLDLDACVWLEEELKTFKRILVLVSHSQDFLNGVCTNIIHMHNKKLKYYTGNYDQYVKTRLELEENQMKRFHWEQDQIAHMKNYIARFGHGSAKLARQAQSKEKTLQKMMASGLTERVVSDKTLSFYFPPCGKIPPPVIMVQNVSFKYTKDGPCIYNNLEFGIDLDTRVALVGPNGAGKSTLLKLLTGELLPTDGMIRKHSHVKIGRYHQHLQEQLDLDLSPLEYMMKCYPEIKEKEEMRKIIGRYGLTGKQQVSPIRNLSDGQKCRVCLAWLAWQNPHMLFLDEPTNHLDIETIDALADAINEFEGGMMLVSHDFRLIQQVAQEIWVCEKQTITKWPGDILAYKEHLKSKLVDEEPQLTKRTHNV
Chain of UniProt Q02252 (Q02252 whole entry, looked up): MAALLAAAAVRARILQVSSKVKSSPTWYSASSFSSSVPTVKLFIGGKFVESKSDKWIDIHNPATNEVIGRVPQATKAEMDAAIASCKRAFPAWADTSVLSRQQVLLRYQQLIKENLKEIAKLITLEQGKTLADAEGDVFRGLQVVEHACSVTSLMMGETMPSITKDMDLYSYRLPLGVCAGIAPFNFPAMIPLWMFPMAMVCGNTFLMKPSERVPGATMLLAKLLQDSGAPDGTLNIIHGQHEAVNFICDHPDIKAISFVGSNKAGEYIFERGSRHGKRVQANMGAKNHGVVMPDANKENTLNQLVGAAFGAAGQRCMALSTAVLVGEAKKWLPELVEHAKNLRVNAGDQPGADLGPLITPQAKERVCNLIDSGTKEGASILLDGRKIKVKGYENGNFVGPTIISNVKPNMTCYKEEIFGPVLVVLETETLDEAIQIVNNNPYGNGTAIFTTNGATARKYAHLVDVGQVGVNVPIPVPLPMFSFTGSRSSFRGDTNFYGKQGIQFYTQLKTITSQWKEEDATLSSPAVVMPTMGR
Chain of UniProt O43182 (O43182 whole entry, looked up): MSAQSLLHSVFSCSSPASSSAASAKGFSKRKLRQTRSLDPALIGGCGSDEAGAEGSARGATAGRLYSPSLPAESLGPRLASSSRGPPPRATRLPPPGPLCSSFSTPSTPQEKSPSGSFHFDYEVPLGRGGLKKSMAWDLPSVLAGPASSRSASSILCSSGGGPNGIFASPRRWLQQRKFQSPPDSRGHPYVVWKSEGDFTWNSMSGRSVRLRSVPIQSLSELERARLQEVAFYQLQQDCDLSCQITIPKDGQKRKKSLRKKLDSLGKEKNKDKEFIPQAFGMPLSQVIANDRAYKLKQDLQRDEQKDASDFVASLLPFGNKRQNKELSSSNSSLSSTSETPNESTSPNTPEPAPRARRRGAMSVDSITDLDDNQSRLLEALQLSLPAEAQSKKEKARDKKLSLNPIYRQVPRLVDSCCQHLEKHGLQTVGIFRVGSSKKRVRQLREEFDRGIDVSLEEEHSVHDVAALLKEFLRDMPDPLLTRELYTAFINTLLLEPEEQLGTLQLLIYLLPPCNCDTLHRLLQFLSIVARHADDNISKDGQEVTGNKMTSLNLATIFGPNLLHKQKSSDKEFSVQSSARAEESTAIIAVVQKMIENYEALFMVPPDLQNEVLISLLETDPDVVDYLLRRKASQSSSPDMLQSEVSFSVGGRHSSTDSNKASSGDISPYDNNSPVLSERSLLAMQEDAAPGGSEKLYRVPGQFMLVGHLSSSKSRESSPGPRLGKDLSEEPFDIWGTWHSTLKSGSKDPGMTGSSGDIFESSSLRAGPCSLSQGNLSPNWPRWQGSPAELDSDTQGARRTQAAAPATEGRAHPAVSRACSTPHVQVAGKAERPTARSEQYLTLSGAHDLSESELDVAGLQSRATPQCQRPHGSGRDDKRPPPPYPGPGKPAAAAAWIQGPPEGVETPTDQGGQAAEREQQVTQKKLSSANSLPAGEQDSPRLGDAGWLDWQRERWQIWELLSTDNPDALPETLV
Chain of UniProt Q9UH62 (Q9UH62 whole entry, looked up): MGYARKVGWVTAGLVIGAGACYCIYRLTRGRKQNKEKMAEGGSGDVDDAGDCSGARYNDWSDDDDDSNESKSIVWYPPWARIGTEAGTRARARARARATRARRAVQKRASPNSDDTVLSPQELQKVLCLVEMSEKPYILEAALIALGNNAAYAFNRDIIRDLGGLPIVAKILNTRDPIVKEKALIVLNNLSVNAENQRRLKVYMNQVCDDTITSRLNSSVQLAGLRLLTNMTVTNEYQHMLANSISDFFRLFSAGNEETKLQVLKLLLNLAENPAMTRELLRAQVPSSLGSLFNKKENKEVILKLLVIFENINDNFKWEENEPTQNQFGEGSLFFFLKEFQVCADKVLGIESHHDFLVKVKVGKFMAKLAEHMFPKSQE
Chain of UniProt P24752 (P24752 whole entry, looked up): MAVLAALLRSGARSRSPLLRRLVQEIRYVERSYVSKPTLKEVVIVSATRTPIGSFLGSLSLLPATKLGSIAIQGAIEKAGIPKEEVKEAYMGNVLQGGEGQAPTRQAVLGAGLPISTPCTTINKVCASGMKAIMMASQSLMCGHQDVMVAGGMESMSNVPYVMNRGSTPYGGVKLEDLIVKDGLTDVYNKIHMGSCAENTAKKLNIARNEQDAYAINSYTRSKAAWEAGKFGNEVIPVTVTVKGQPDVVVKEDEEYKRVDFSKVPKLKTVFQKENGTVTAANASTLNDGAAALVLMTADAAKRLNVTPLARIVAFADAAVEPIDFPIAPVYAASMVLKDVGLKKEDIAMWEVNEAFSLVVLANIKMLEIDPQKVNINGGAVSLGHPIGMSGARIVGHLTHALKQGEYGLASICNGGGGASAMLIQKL
Chain of UniProt Q7L211 (Q7L211 whole entry, looked up): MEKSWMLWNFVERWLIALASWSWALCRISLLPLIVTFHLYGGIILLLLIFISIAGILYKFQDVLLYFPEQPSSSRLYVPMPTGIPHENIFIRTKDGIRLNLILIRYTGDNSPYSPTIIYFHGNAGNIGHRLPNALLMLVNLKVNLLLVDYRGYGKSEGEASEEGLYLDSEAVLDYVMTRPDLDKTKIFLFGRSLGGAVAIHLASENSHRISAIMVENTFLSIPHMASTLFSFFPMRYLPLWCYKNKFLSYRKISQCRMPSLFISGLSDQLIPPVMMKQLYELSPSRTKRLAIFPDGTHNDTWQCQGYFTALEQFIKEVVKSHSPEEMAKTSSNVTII

Target | log2 fold change (lapatinib) | log2 fold change (pictilisib) | log2 fold change (crizotinib) | log2 fold change [1] | log2 fold change (duvelisib) | log2 fold change (gandotinib) | log2 fold change (tozasertib) | log2 fold change (doramapimod) | log2 fold change (bafetinib) | log2 fold change [2] | log2 fold change (nilotinib) | log2 fold change [3] | log2 fold change (dasatinib) | log2 fold change [4] | log2 fold change [5] | log2 fold change (quisinostat) | log2 fold change (tipifarnib) | log2 fold change [6] | log2 fold change [7] | log2 fold change [8]
ALDH6A1 (UniProt Q02252) | -0.04 | -0.028 | -0.023 | -0.032 | 0.073 | -0.033 | 0.021 | -0.017 | 0.122 | -0.001 | -0.053 | 0.161 | -0.144 | -0.022 | 0.06 | -0.027 | -0.026 | 0.018 | -0.038 | -0.013
ARAF (UniProt P10398) | -0.019 | 0.011 | -0.041 | -0.045 | -0.025 | -0.077 | -0.007 | 0.006 | -0.047 | -0.031 | -0.005 | 0.018 | 0.16 | 0.022 | 0.02 | -0.069 | -0.023 | 0.011 | 0.018 | -0.012
ARMCX3 (UniProt Q9UH62) | -0.058 | 0.005 | -0.076 | 0.078 | 0.064 | -0.064 | 0.005 | -0.003 | -0.044 | 0.032 | 0.023 | -0.028 | -0.107 | -0.003 | 0.067 | -0.057 | -0.008 | 0.04 | 0.008 | -0.002
ARHGAP6 (UniProt O43182) | 0.006 | 0.012 | -0.038 | 0.106 | 0.001 | -0.097 | 0.004 | -0.003 | -0.055 | -0.022 | -0.003 | -0.014 | -0.102 | 0 | 0.052 | -0.019 | 0.02 | 0.034 | -0.025 | -0.039
ABCF2 isoform 2 (UniProt Q9UG63) | -0.038 | -0.005 | -0.011 | -0.001 | 0.021 | -0.097 | 0.057 | -0.002 | -0.025 | -0.024 | 0.001 | -0.001 | -0.036 | -0.024 | 0.005 | -0.022 | 0.002 | 0.042 | -0.002 | -0.023
ABHD13 (UniProt Q7L211) | -0.059 | 0.049 | 0.197 | -0.593 (active) | 0 | 0.193 | -0.044 | -0.104 | -0.197 | 0.184 | 0.152 | -0.186 | -0.177 | -0.069 | 0.21 | 0.121 | -0.233 | -0.029 | 0.037 | 
ACSL1 (UniProt P33121) | -0.03 | -0.094 | -0.115 | 0.021 | 0.043 | -0.049 | 0.033 | 0.053 | -0.038 | 0.061 | -0.004 | -0.002 | -0.132 | 0.013 | 0.05 | 0.007 | -0.013 | 0.034 | -0.025 | -0.04
ACAT1 (UniProt P24752) | -0.024 | -0.013 | 0.029 | -0.018 | -0.016 | 0.03 | -0.009 | -0.005 | 0.026 | 0.008 | 0.028 | -0.021 | 0.015 | 0.019 | -0.029 | -0.006 | 0.044 | -0.001 | -0.005 | 0.021
